According to the supplement of paper PMC8540655:
Unmarked numbers belong to inactive results.

System: Aedes aegypti larvae
Assay: larval motility relative to same well at 0 h (fraction); higher = more motile (less active compound), active = 0.4 or less
Conditions: 10 µM
Method in brief: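 Aedes aegypti larvae were hatched at 25 °C in pond salt solution with yeast, collected after 18–24 h, and dispensed at about 10 per well (100 µL) in 96-well plates. Compounds were tested at 10 µM in 1% v/v DMSO, and each plate carried solvent and larvicide control wells. INVAPP movies of 200 frames at 100 ms intervals were recorded at 0, 2 and 24 h, and each value is the median of three independent larval batches. Relative motility is each well's score divided by that same well's starting score.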

Compound | larval motility (2 h) | larval motility (24 h)
O=C(Nc1nnc(-c2ccc(Cl)cc2)o1)c1ccc(F)cc1 | 1.18 | 0.816
Cn1c2ccccc2c(=O)c2c(O)cccc21 | 1.15 | 1.13
O=c1oc2ccc(Br)cc2cc1CSc1ncc[nH]1 | 0.806 | 0.972
O=C(Nc1ccc(N2CCN(C(=O)c3ccccc3)CC2)cc1)c1ccc2c(c1)OCO2 | 0.946 | 0.971
COc1ccc2nc(-c3ccccc3)cc(O)c2c1 | 1.08 | 0.908
CCC(C)NCC(O)Cn1c2ccc(Cl)cc2c2cc(Cl)ccc21 (stereo not given) | 0.799 | 1
CO/N=C(\C(=O)N[C@@H]1C(=O)N2C(C(=O)OCOC(=O)C(C)(C)C)=C(/C=C\c3scnc3C)CS[C@H]12)c1csc(N)n1 | 1.51 | 1.18
COc1ccc(SC(=O)N[C@H](CCC(=O)O)C(=O)O)cc1 | 0.861 | 0.93
Nc1nc(=O)c(Br)c(-c2cccc(Cl)c2)[nH]1 | 0.895 | 0.972
Nc1cc(-c2nc3ccccc3[nH]2)n[nH]c1=O | 1.17 | 1.18
COc1ccc2c(c1)cc(CNC(=O)c1cc3ccccc3o1)n2CC(=O)O | 0.674 | 0.871
CCc1cc(O)c(Oc2ccc(C(N)=O)cc2F)cc1F | 0.539 | 0.942
Cc1onc(-c2ccccc2Cl)c1C(=O)N[C@@H]1C(=O)N2[C@@H]1SC(C)(C)[C@@H]2C(=O)O | 1.22 | 1.24
O=C(NCc1cccc2ccccc12)c1cccs1 | 0.689 | 0.669
C=CCN(C(=O)OCc1ccc([N+](=O)[O-])cc1)C1CCN(CC[C@](C)(CN(C)S(=O)(=O)c2ccccc2)c2ccccc2)CC1 | 0.847 | 0.852
CCOc1ccc(C(=O)NCCc2ccccc2)cc1 | 1.05 | 0.979
N[C@H](CCC(=O)N[C@@H](Cc1c[nH]c2ccccc12)C(=O)O)C(=O)O | 0.936 | 0.838
O=C(Cn1cnc2ccccc2c1=O)Nc1ccccc1 | 0.554 | 0.782
CCOC(=O)N1CCN(c2ccc(Cl)cc2)CC1 | 1.05 | 1.36
COc1c(F)c(F)cc2c(=O)c(C(=O)O)cn(C3CC3)c12 | 0.765 | 1.08
C[C@@H](c1nc(-c2ccc(C#N)cc2)cs1)[C@](O)(Cn1cncn1)c1ccc(F)cc1F | 0.723 | 0.498
COc1ccc2c(c1OC)C(=O)OC2C1c2c(cc3c(c2OC)OCO3)CCN1C (stereo not given) | 0.987 | 0.828
Cc1cccc(C)c1C(=O)Nc1nc(-c2ccccn2)cc2ccccc12 | 0.564 | 1.01
CCN(CC)CCCC(C)Nc1ccnc2cc(Cl)ccc12 (stereo not given) | 0.715 | 0.484
NC(=O)[C@@H]1CC[C@@H]2CN1C(=O)N2OS(=O)(=O)O | 1.06 | 1.3
CC(C)N(c1cc(-c2ccccc2)sc1C(=O)O)C(=O)[C@H]1CC[C@H](C)CC1 | 0.697 | 0.742
O=c1nc(N2CCN(CC3CCCCC3)CC2)sc2c([N+](=O)[O-])cc(C(F)(F)F)cc12 | 0.712 | 1.04
CCOCc1nc2c(N)nc3ccccc3c2n1CC(C)(C)O | 1.09 | 0.906
CCOC(=O)N[C@@H]1CC[C@@H]2[C@@H](C1)C[C@H]1C(=O)O[C@H](C)[C@H]1[C@H]2/C=C/c1ccc(-c2cccc(F)c2)cn1 | 1.18 | 0.624
COc1cc2c(O)c3c(c(-c4ccc5c(c4)OCO5)c2cc1OC)C(=O)OC3 | 0.887 | 0.868
